# Bioassay records deposited in PubChem BioAssay by several laboratories.
# An excerpt weighted towards active compounds, which were near 5.9% of everything screened.
# ABHD5-PLIN5 inh: inhibitors of human ABHD5-perilipin-5 interaction. 0.78% of 360,000 active. inhibition, % at 4 µM. Split G. princeps luciferase complementation, luminescence, 4 h. AID 602281;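 active = inhibition above the mean inhibition across every tested compound plus 3 SD, cut at about 22% in these data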;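 note: 0% = DMSO only wells and the 100% control is not disclosed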
# ALR inh: blocks human ALR sulfhydryl oxidase activity; AID 485317; 3.8% of 290,000 active; purified ALR, DTT oxidation, H2O2 HRP-luminol luminescence; inhibition, % (concentration not given with the values); P55789;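 active = mean replicate inhibition above about 79%, with every replicate also reaching it, limit read from the data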
# rCAG binder: r(CAG) repeat RNA binding; TO-PRO-1 dye displacement fluorescence; inhibition, % at 3 µM; 1.3% of 370,000 active; AID 651821;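 active = inhibition above the plate cutoff, the mean of all test compounds on that plate plus 3 SD, cut at about 35% in these data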;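 note: 0% = DMSO alone and 100% = 100 µM mitoxantrone as full dye displacement; higher means more dye released from RNA so lower well fluorescence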
# Rtt109 HAT inh: inhibitors of Candida albicans Rtt109/Vps75 histone acetyltransferase | purified Rtt109/Vps75, ThioGlo CoA-SH fluorescence, 4 h | 0.16% of 330,000 active | inhibition, % at 34.9 µM | Q5AAJ8;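 active = inhibition of at least 50% in every replicate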
# PRMT1 inh: blocks human protein arginine methyltransferase 1; recombinant PRMT1, activity-based probe fluorescence polarization; inhibition, % at 2.79 µM; 1.3% of 370,000 active;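 active = inhibition above about 21% made by adding two undisclosed values, limit read from the data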
# LANA-H2B inh: blocks KSHV LANA binding to histone H2A/H2B; Q9QR71; cell-free LANA-H2A/H2B peptide, fluorescence polarization; inhibition, % (concentration not given with the values); 0.6% of 320,000 active; AID 2629; in the data active = inhibition mostly above about 10%, no sharp cut-off; inactive = mostly below about 6.7%
# Target sequence (Q9QR71 whole entry, looked up): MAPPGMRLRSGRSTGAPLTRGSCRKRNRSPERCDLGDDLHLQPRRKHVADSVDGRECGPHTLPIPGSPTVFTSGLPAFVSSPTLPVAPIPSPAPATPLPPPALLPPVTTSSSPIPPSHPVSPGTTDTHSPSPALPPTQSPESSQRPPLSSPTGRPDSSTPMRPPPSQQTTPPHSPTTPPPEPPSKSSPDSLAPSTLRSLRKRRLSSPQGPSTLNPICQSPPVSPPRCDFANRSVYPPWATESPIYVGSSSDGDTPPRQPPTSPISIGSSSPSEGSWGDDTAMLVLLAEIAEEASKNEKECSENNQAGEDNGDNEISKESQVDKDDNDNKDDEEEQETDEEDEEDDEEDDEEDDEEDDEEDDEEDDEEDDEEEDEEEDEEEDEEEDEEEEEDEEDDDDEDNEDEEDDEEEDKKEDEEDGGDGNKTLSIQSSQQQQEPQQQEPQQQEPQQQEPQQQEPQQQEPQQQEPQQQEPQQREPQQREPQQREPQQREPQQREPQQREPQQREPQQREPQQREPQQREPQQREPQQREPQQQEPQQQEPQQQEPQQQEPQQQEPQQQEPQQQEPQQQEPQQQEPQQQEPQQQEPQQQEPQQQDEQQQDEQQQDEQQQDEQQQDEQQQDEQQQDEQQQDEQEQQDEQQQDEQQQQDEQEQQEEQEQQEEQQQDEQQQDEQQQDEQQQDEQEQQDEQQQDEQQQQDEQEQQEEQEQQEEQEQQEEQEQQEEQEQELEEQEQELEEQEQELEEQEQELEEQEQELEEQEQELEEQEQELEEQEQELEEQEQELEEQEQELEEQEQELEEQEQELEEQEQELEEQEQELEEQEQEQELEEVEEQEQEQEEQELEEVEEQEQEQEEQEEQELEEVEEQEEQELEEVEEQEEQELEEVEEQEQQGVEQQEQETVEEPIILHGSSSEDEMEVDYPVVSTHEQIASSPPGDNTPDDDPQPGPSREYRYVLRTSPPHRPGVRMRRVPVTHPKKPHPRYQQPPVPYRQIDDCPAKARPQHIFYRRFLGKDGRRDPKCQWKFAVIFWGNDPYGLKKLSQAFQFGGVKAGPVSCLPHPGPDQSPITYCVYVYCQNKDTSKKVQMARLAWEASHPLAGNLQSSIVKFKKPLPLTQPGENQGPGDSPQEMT
# An asterisk follows results filed as active; u = inconclusive; x = no result given; + = active, no number.
SMILES,ABHD5-PLIN5 inh,ALR inh,rCAG binder,Rtt109 HAT inh,PRMT1 inh,LANA-H2B inh
O=[N+]([O-])c1ccccc1N=Nc1ccc(O)cc1O,-1,x,16,x,4,x
O=[N+]([O-])c1cccc(-c2nnc3ccc4ccccc4n23)c1,-3,-9,1,-1,-4,-8
Cc1onc(-c2c(F)cccc2Cl)c1C(=O)NCc1ccc2c(c1)OCO2,1,-11,-4,1,0,-2
CCN(C(=O)COC(=O)c1cc(-c2ccc(C)o2)nc2ccccc12)C1CCS(=O)(=O)C1 (stereo not given),14,0,6,-48,23*,3
CCOc1ccc(C(=O)C(CN2CCOCC2)c2ccccc2)cc1 (stereo not given),7,0,-6,-1,4,x
N#Cc1cccc(NC(=O)OC2CCC23CCC(c2ccccc2)CC3)c1 (stereo not given),x,x,3,x,3,x
CCn1c2ccccc2c2nnc(SCc3ccc(C(=O)OC)o3)nc21,2,-2,18,-3,24*,-1
COc1ccc(OC)c(-c2oc3ccccc3c(=O)c2O)c1,2,-3,0,6,0,3.4*
Cc1cc(C(=O)N2CCN(c3ccc(F)cc3)CC2)on1,-2,97*,0,-2,-3,0
CCOC(=O)c1sc(NC(=O)CSC(=S)N2CCN(C)CC2)nc1C,2,99*,-7,-4,8,0
O=C(Nc1cccc(C(F)(F)F)c1)/C(=C\c1ccco1)NC(=O)c1cccs1,2,9,11,20,21,-1
O=C1CSc2ccc(C(=O)N3CCCC(C(=O)N4CCCCC4)C3)cc2N1 (stereo not given),x,x,1,x,8,x
CCOC(=O)/C(C#N)=C\N(C)C,17,2,2,u,1,4
COc1ccc(F)cc1-c1cc(C(=O)NCc2ccccc2)[nH]n1,3,x,2,x,0,x
Cc1cc(C)n(-c2ccc(Oc3ccccc3)c(S(=O)(=O)O)c2)n1,0,8,13,7,8,4
Cc1ccccc1OCC(O)COc1ccccc1C,-12,x,-2,-1,-5,x
COC(=O)[C@]12C[C@H](CC(=O)N3CCCC3)C(=O)N(CCC3=CCCCC3)C1=C[C@H](COCc1ccccc1)O[C@@H]2C,x,x,1,x,0,x
COc1ccc(-c2nc(SCC(=O)Nc3nccs3)c(-c3ccc(Cl)cc3)[nH]2)cc1,-2,37,10,6,1,1
Cc1nc2ccccc2n1C(C)c1nc2ccccc2n1CC(=O)c1ccc(OC(F)(F)F)cc1 (stereo not given),-8,x,0,x,4,x
CS(=O)(=O)c1cccc(C(=O)Oc2ccccc2)c1,-2,x,-1,-12,0,38*
CCN(CCNC(=O)CN1CCN(Cc2ccc(Cl)cc2)C1=O)c1ccccc1,-4,98*,-12,7,-4,1
COc1ccc(C(=O)CCN2CCc3cc(OC)c(OC)cc3C2)cc1,5,98*,-6,39,22*,-10
COc1ccc(N2CCN(CC(O)COc3ccc4c(c3)CCC4)CC2)cc1 (stereo not given),2,97*,-5,10,-1,2
Cc1cc(N2C(=O)C(O)=C(C(=O)c3ccco3)C2c2cccc(O)c2)no1 (stereo not given),-1,-4,5,-3,2,4
C=C1C(=O)[C@]23C[C@H]1CC[C@H]2[C@]1(C)CCC[C@@](C)(C(=O)OC)[C@H]1C[C@@H]3O,x,x,0,x,24*,x
SMILES,ABHD5-PLIN5 inh,ALR inh,rCAG binder,Rtt109 HAT inh,PRMT1 inh,LANA-H2B inh
CCOc1ccc(CCNC(=O)CS(=O)Cc2nc(-c3ccc(C)cc3)oc2C)cc1OCC (stereo not given),1,98*,-1,9,-5,-3
Cc1oc(-c2ccccc2Cl)nc1CS(=O)(=O)CC(=O)NC1CCCC1,1,98*,2,-8,-4,1
COC(=O)CSc1nc2sc3c(c2c(=O)n1C1CCCCC1)CCN(C)C3,x,92*,x,x,x,-5
O=C1CCCC2=C1C(c1ccc(O)c(O)c1)Nc1ccc3ccccc3c12 (stereo not given),13,98*,11,4,17,6
C/C(=N\Nc1nc(-c2cc(C)ccc2C)cs1)c1cc2ccccc2oc1=O,4,15,14,-5,-1,1
COC(=O)c1ccc(OC(=O)CS(=O)c2ccccc2[N+](=O)[O-])cc1 (stereo not given),-2,-58,-5,-3,-2,2
Nc1ccc(Cl)cc1/C(=N/O)c1ccccc1,2,97*,1,0,0,-4
COCCN(C(=O)COC(=O)CSc1ccc2ccccc2c1)c1c(N)n(Cc2ccccc2)c(=O)[nH]c1=O,-2,98*,1,19,3,-5
Nc1[nH]c(C(=O)c2ccccc2)c(-c2ccc(Cl)cc2F)c1C(=O)NCCc1c[nH]c2ccccc12,x,x,12,x,-1,x
O=C(NC1CCCCC1)C(c1ccncc1)n1c(=O)c(-c2ccccc2)nc2ccccc21 (stereo not given),0,x,2,x,4,x
CC(C)c1ccc(NC2CCCN(C(=O)CCN3CCCCO3)C2)cc1 (stereo not given),-1,79*,-11,-4,1,-14
Cc1cc(=O)n2[nH]c(C)c(-c3ccccc3)c2n1,4,10,3,-12,-1,7
Cc1ccc2c(c1)c1nnc(SCC(=O)N3CCN(c4ccc(F)cc4)CC3)nc1n2CC(=O)O,-3,12,22,-16,22*,1
COc1cccc(/C=N/NC(=O)c2ccc3nc[nH]c3c2)c1,-6,93*,1,-4,1,4
Cc1cc(Nc2cccc(C(F)(F)F)c2)cc(=O)n1-c1cccc(C(F)(F)F)c1,x,x,1,x,0,x
Clc1cccc(CNc2ccn3nc(-c4cccs4)cc3n2)c1,-5,x,5,x,3,x
CC(=O)N1CCc2c(sc(NC(=O)c3ccc([N+](=O)[O-])o3)c2C(N)=O)C1,11,x,22,x,4,x
CCn1c(O)c(/C=C2\C=NN=C2c2ccccc2)sc1=S,-5,-2,10,3,7,15*
CCOC(=O)C1=NOC(C(=O)NCCO)(C(=O)C2CC2)C1 (stereo not given),x,x,3,x,5,x
NC(=O)CSc1cn(Cc2ccccc2)c2ccccc12,1,6,-4,-5,23*,4
COc1ccc(N(C(=O)C(C)C)S(=O)(=O)c2cccs2)cc1,2,x,-2,-2,0,x
COC(=O)C[C@H]1C[C@H]2c3cc(NC(=O)Nc4ccc(C(F)(F)F)cc4)ccc3O[C@H]2[C@@H](CO)O1,12,x,3,x,0,x
Cc1ccc(-n2nc3cc(C)c(N)cc3n2)cc1,-12,-7,14,0,3,7
